Bioassay records as filed in PubChem.
BAZ2B block: inhibitors of human BAZ2B bromodomain; 360,000 compounds, 4.4% hits; AlphaScreen BAZ2B-H3K14Ac peptide displacement; AID 504333; Potency, µM (titrated, usually from 114 µM), usual class: inhibitors; Q9UIF8; also: nearly all actives have a fitted effect of over 60% in size
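AlphaScreen displacement of biotin-H3(5-23)K14Ac peptide (50 nM final) from BAZ2B (50 nM final) in PBS pH 7.4, 0.01% Tween-20; complex preformed 30 min RT, then compounds (top 110 uM) 30 min RT, beads 20 min dark.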
12-LOX inh: blocks human arachidonate 12S-lipoxygenase | Potency, µM (titrated, usually from 108 µM), hits mostly inhibitors | AID 1671190 | purified 12hLO, xylenol orange hydroperoxide absorbance | P18054 | 580,000 compounds, 1.1% hits
Target sequence (P18054 whole entry, looked up): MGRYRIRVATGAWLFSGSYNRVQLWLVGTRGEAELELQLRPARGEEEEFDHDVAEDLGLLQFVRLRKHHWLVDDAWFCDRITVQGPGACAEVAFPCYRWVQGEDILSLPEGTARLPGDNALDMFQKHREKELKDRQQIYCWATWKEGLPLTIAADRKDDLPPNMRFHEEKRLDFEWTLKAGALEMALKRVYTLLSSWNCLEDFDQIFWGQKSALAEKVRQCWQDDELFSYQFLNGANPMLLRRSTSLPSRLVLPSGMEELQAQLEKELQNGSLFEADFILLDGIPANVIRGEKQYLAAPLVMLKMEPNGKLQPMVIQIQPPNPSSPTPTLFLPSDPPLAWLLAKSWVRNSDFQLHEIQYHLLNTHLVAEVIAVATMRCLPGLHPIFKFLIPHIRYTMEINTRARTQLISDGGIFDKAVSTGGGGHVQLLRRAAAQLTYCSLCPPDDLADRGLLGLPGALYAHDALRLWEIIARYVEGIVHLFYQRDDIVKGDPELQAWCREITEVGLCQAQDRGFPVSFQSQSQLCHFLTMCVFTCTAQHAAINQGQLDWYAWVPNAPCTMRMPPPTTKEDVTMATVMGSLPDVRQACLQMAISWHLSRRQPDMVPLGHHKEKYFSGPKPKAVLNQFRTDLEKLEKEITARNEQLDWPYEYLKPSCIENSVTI
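Purified human 12hLO at 150 nM in 25 mM Hepes, 0.01% Triton X-100, pH 7.0, preincubated 15 min at room temperature with compound. Reaction started with 40 uM arachidonic acid, 30 min at room temperature. Hydroperoxide measured by Fe-xylenol orange, 573/405 nm absorbance ratio.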
JMJD2A Tudor: JMJD2A Tudor domain (human) inhibition. O75164. AlphaScreen JMJD2A-Tudor / H3K4me3 peptide binding. Potency, µM (doses to about 114 µM), hits mostly inhibitors. 390,000 compounds, 4.4% hits. AID 504339; also: nearly all actives have a fitted effect of over 50% in size
HP1b chromo inh: blocks HP1-beta chromodomain binding to methylated histone tails; AID 540317; Potency, µM (doses to about 114 µM), most hits filed as inhibitors; 390,000 compounds, 0.56% hits; P83916; AlphaScreen HP1-beta / biotin-H3K9me3 peptide binding; also: nearly all actives have a fitted effect of over 70% in size
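HP1-beta protein (50 nM final) preincubated 30 min at room temperature with biotinylated H3(1-18)K9me3 peptide (50 nM) in PBS pH 7.4, 0.01% Tween-20, then compound added for 30 min. AlphaScreen streptavidin donor/nickel chelate acceptor beads (10 ug/mL final), 30 min dark, luminescence read.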
Sfp inh: inhibitors of Bacillus subtilis Sfp phosphopantetheinyl transferase. Potency, µM, actives largely listed as inhibitors. Biochemical Sfp PPTase activity, qHTS. 310,000 compounds, 3.5% hits. AID 1490;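 also: the enzyme is Sfp with the accession as filed and its product quenches rhodamine fluorescence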
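Fluorescence-quenching assay: 15 nM Sfp-PPTase preincubated 15 min at room temperature with compound, then 5 uM rhodamine-CoA and 12.5 uM BHQ-2-labelled YbbR peptide added. Fluorescence (ex 525/em 598 nm) read at start and after 30 min; difference gives rate.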
G9a inh: G9a (human) methyltransferase inhibition; Q96KQ7; G9a H3K9 monomethylation, AlphaScreen, 2 h; Potency, µM (highest dose often 102 µM), hits mostly inhibitors; 350,000 compounds, 8.8% hits; AID 504332; also: nearly all actives have a fitted effect of over 75% in size
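Methyltransferase reactions run at room temperature for 2 h (20 nM enzyme, 500 nM biotin-H3K9 peptide, 20 uM SAM) after a 15 min compound preincubation; product detected by AlphaScreen beads and anti-H3K9me1 antibody.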
Hits are given with their value; 0 = inactive; ? = inconclusive; - = not tested or not shown; ! = not active in a repeat; [ ] = another dose, or the depositor's remark. A selection: hits, their analogues and other compounds. The true share with any hit is near 8.7%. Calls follow the shape of the dose curve; as a rule, active = well fitted curve in the direction sought with a large enough effect; inconclusive = small, poorly fitted or top-dose-only effect, or another doubt; inactive = no such curve, though single readings can be large; an effect the other way counts as inactive or inconclusive.

SMILES | BAZ2B block | 12-LOX inh | JMJD2A Tudor | HP1b chromo inh | Sfp inh | G9a inh
Cc1cccc(-n2c(C)n[nH]c2=S)c1 | ? | ? | 10µM | 0 | 0 | ?
COc1ccc(N2CCN(C(=O)c3ccc(S(=O)(=O)N4CCCC4)cc3)CC2)cc1 | 0 | 0 | 0 | 0 | 0 | 79µM
Cn1cccc1/C=C1\SC(=O)N(c2ccccc2)C1=O | 0 | 0 | 0 | 0 | 0 | 0
COc1ccc(/C=C/C(=O)NC(=S)NNC(=O)Cc2cccs2)cc1OC | 0 | 0 | 0 | 0 | 0 | 3.5µM
C[C@@H]1CN(C2(C(=O)NCc3ccncc3)Cc3ccccc3C2)C[C@H](C)O1 | - | 0 | - | - | - | -
COc1cc(NC(=O)COc2ccc(Cl)cc2)ccc1NC(=O)C(C)C | 0 | 0 | 0 | 0 | 0 | 25.1µM
O=C(N/N=C/C=C/c1ccccc1[N+](=O)[O-])NC1CCCCC1 | - | 0 | - | - | - | -
CCN1CCCc2cc(CN(CCN3CCOCC3)C(=S)Nc3ccc(C)cc3)ccc21 | 13µM | ? | ? | ? | 0 | 13µM
CCN(C(=O)Cn1nc(Cc2ccncc2)c2ccccc2c1=O)c1cc(Cl)ccc1OC | - | 0 | - | - | - | -
CCc1n[nH]c(=S)n1/N=C/c1ccccn1 | 50µM | ? | 7.9µM | ? | 50µM | 0[0.501 µM]
CCNC(=O)NC(=O)C(C)Sc1nnc(COc2ccccc2Cl)o1 (stereo unspecified) | ? | 0 | ? | 0 | 0 | 17.8µM
COc1cc(CNCc2ccc(OC)cc2OC)cc(OC)c1 | ? | ? | 28.2µM | 0 | 0 | 0[0.501 µM]
Cc1ccc(S(=O)(=O)c2c(N)n(CCCO)c3nc4ccccc4nc23)cc1 | 56.2µM | ? | 0 | 0 | 0 | 0
COc1cc(-c2ccc3ncnc(NCc4ccc(C)o4)c3c2)cc(OC)c1OC | - | - | 50µM | - | - | -
CC(=O)N(C1CCOCC1)C1CCN(S(=O)(=O)c2cc(F)ccc2C)CC1 | - | 0 | - | - | - | -
CCCn1c(C(C)NC(=O)c2ccccc2)n[nH]c1=S (stereo unspecified) | 0 | 0 | 8.9µM | 0 | 0 | -
C=CCn1c(SCC(=O)Nc2cc(NC(C)=O)ccc2OC)nnc1-c1ccccn1 | 79µM | 0 | ? | 0 | 0 | 0
COc1cccc(/C=C2\Oc3cc(OS(=O)(=O)c4ccc(C)cc4)ccc3C2=O)c1 | - | 0 | - | - | - | -
O=C(NC(=S)NC1CCCCC1)c1ccccc1 | ? | 35.5µM | 0 | 0 | 0 | ?
Cc1ncoc1C(=O)Nc1ncc([N+](=O)[O-])s1 | ? | ? | 40µM | ? | 0 | 4.5µM
COCCNC(=O)c1ccc(CN2C(=O)NC3(CCS(=O)(=O)CC3)C2=O)cc1 | - | 0 | - | - | - | -
COCc1nnc(NC(=O)c2ccc(S(=O)(=O)N3CCCCCC3)cc2)o1 | ? | 0 | 79µM | 0 | 0 | 0
O=C(O)c1cc(Cl)ccc1-c1ccc(/C=C/c2cc(C(F)(F)F)[nH]c(=O)n2)o1 | 0 | ? | 0 | 0 | 0 | ?
Cc1ccc(C)c(OC(C)C(=O)Nc2nccs2)c1 (stereo unspecified) | 0 | 0 | 0 | 0 | 0 | -
O=C1OCCC1N1CCC(c2nc3ccccc3s2)CC1 (stereo unspecified) | - | 0 | - | - | - | -
SMILES | BAZ2B block | 12-LOX inh | JMJD2A Tudor | HP1b chromo inh | Sfp inh | G9a inh
COc1ccc(NC(=O)c2cc(-c3ccco3)nc3ccccc23)cc1 | - | ? | ? | 0 | - | -
CC(=O)c1ccc(N2CCN(S(=O)(=O)c3ccc4c(c3)NC(=O)CC(=O)N4)CC2)cc1 | 0 | 0 | 16µM | 0 | 0 | 0
CCOC(=O)c1ccc(NC(=O)c2c(NCc3cc(OC)c(OC)cc3OC)sc3c2CCCC3)cc1 | 25µM | ? | 25µM | ? | - | 7.1µM
COc1ccc(S(=O)(=O)N(Cc2ccc(OC)c(OC)c2)Cc2ccco2)cc1 | ? | ? | 0 | 0 | 0 | 50µM
N#Cc1nc(COc2ccccc2F)oc1NCCc1ccccc1 | ? | 0 | ? | 0 | 0 | ?
O=C(CN1CCN(CC(=O)Nc2ccccc2Cl)CC1)Nc1ccc2c(c1)OCCO2 | 0 | 0 | 0[11.4 µM] | 0 | 0 | 25.1µM
O=C(NCC1(COc2ccc(C(F)(F)F)cn2)C[C@@H](O)[C@@H](O)C1)c1cnccn1 (stereo partly specified) | - | 0 | - | - | - | -
O=C(CCc1nnn2c1CN(C(=O)c1ccccc1)CC2)NC1CC1 | - | 0 | - | - | - | -
COc1cc(NC(=S)N2CCN(C(=O)c3ccco3)CC2)c(OC)cc1Cl | 0 | 0 | ? | 0 | 56.2µM | ?
Cc1ccc(-c2nnc(SCC(=O)Nc3c(C)nn(-c4ccccc4)c3C)n2N)cc1 | - | 0 | - | - | - | -
CCOc1ccc(C(=S)NC2CCCCC2)cc1OC | 0 | 22µM | ? | ? | 45µM | 13µM
COc1ccc(C2=Nn3c(nnc3-c3ccccc3C)SC2)cc1OC | - | - | 0 | - | 0 | -
CCOC(=O)Cc1ccc(NC(=O)Nc2nnc(N3CCCC(C)C3)s2)cc1 (stereo unspecified) | - | 0 | - | - | - | -
CC(Sc1nc(-c2cccs2)nc2ccccc12)C(=O)NCc1ccco1 (stereo unspecified) | - | 0 | - | - | - | -
CC(C)Oc1ccc(CN2CCC(CO)(CN3CCCC3)CC2)cc1Cl | - | 0 | - | - | - | -
